Test results: PubChem BioAssay
Calls of active or inactive are those of the source.

Key:
[1] = small molecules captured by biotinylated probe aFSTL3 – biochemical, small-molecule microarray, fluorescence 635/667, stem cell growth factor project, primary screen (AID 1064); details: higher = more signal;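 further: measures binding of the biotinylated anti-FSTL3 antibody to printed compounds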
[2] = binders from COS7 lysate, DM2A8 probe, primary screen, torsin A project, cell lysate, small-molecule microarray, fluorescence 635/667 (AID 1065); details: higher = more signal, COS7 lysate expressing mutant human TOR1A
[3] = small molecules captured by biotinylated probe aFGF2 – biochemical, small-molecule microarray, fluorescence 635/667, stem cell growth factor project, primary screen (AID 1067); details: higher = more signal;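 further: measures binding of biotinylated aFGF2 protein to printed compounds on slides; z-score merges feature fluorescence and signal-to-noise across triplicate slides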
[4] = small molecules captured by biotinylated probe aFGF10 – biochemical, small-molecule microarray, fluorescence 635/667, stem cell growth factor project, primary screen (AID 1071); details: higher = more signal;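 further: score merges 667 nm spot intensity and signal to noise from triplicate slides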
[5] = target: Neurogenic locus notch homolog protein 2 (Homo sapiens) (UniProt Q04721); assay: small molecules binding Notch2 protein – biochemical, small-molecule microarray, 635 nm fluorescence, stem cell growth factors, primary screen (AID 1073); details: higher = more signal
Chain of Neurogenic locus notch homolog protein 2 (Homo sapiens) (Q04721 whole entry, looked up, canonical isoform): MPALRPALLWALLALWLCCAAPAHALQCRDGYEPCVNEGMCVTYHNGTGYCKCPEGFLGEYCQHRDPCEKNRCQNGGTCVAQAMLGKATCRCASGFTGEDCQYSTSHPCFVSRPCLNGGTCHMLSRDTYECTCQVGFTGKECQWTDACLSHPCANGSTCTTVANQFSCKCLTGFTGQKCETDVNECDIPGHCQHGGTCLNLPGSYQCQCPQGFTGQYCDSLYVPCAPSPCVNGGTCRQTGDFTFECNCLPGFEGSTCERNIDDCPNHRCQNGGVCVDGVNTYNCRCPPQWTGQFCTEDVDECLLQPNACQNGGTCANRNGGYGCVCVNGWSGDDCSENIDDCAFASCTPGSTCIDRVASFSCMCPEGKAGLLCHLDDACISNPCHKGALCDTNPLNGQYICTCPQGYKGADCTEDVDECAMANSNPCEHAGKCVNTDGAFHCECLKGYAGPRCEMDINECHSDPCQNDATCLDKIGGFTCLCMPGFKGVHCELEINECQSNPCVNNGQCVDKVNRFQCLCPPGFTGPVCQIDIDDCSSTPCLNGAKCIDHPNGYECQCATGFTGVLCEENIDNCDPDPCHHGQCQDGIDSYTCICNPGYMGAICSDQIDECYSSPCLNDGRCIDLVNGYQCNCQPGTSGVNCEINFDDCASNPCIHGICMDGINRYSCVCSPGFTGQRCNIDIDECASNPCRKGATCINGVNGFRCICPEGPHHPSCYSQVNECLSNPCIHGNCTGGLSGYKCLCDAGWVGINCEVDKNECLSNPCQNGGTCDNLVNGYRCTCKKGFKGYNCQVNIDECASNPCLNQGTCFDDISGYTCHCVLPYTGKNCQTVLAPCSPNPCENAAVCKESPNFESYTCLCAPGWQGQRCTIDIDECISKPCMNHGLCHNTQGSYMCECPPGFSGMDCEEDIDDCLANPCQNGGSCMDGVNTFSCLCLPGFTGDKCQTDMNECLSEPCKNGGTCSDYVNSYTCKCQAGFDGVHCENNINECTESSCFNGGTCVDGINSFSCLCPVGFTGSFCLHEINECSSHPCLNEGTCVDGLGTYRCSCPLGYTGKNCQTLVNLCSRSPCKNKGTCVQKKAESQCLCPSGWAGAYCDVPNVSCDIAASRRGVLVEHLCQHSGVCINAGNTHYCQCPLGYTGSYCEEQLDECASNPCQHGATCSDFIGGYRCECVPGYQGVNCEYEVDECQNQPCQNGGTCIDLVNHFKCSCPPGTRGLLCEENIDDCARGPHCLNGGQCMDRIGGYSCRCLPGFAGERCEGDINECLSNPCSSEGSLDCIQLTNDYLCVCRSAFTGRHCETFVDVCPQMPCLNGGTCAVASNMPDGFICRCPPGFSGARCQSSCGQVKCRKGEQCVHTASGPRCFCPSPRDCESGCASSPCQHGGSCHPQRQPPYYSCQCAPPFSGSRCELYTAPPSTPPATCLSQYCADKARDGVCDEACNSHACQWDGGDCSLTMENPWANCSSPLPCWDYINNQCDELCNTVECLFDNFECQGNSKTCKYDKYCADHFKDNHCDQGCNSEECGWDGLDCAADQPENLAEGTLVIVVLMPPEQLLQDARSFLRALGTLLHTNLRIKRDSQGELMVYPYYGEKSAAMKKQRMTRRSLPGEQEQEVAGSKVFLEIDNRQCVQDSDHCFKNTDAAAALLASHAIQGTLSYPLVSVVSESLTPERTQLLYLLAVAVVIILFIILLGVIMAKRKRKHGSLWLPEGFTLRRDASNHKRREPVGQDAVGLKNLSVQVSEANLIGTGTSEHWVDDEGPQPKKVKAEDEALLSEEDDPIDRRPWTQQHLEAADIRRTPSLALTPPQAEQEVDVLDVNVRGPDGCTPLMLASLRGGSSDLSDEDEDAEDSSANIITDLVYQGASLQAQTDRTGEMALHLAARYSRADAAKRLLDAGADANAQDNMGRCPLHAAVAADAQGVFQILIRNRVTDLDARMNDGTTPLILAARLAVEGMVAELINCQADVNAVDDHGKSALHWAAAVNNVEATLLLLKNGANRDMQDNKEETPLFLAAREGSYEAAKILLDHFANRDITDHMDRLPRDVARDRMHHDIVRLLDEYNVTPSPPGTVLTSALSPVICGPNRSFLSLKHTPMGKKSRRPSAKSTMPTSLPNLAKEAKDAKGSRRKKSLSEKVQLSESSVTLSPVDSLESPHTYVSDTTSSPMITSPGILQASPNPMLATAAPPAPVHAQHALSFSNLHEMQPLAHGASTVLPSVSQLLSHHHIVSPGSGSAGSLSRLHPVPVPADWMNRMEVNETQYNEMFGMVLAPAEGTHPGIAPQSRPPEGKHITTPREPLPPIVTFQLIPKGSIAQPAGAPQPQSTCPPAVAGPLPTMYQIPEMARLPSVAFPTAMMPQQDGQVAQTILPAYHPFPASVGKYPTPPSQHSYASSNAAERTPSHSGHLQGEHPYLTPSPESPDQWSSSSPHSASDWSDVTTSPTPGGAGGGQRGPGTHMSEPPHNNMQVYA

[6] = target: Pro-neuregulin-1, membrane-bound isoform (Homo sapiens) (UniProt Q02297); assay: small molecules binding neuregulin-1 protein – biochemical, small-molecule microarray, fluorescence 635/667, psychiatric disease protein project, primary screen (AID 1075); details: NRG1 binding, 635 nm fluorescence, higher = more signal;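 further: score combines 667 nm spot fluorescence with signal to noise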
Chain of Pro-neuregulin-1, membrane-bound isoform (Homo sapiens) (Q02297 whole entry, looked up, the tested form may be a part, canonical isoform): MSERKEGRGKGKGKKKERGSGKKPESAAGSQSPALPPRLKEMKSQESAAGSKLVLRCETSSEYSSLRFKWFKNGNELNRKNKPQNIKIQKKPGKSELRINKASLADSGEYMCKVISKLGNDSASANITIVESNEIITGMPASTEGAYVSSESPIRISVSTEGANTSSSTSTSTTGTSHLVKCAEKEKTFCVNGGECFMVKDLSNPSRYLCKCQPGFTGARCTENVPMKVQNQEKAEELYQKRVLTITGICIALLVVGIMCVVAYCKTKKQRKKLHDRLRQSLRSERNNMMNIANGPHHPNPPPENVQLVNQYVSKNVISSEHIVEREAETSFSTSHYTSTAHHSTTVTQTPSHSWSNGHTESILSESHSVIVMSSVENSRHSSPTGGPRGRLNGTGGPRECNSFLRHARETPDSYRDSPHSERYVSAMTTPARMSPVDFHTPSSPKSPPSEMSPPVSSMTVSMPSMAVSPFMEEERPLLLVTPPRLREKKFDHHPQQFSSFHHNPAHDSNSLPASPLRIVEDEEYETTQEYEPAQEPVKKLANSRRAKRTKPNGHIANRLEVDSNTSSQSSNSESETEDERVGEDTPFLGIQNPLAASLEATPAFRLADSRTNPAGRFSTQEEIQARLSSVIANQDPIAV

[7] = test system: Neuregulin-1 EGF-like domain; assay: small molecules binding NRG1 EGF domain – biochemical, small-molecule microarray, 635 nm fluorescence, primary screen (AID 1081); details: higher = more signal;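 further: binding of the protein to compounds printed on small-molecule microarray slides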
[8] = FRG1 expression reporter modulators in myotubes – cell-based, C2C12 myotubes, firefly/Renilla luciferase, luminescence, FRG1 inhibition for FSHD, primary screen (AID 1084); details: FRG1 promoter luciferase, higher = more signal, called active from +8 up or from −8 down
[9] = small molecules captured by biotinylated probe aFST – biochemical, small-molecule microarray, fluorescence 635/667, stem cell growth factor project, primary screen (AID 1086); details: higher = more signal;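 further: score merges 667 nm fluorescence with signal-to-noise of each printed compound spot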
[10] = binders of probe aHhip on microarray, primary screen, stem cell growth factor project, biochemical, small-molecule microarray, fluorescence 635/667 (AID 1087); details: higher = more signal;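 further: score merges spot fluorescence at 667nm with spot signal to noise ratio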

| Compound | composite z-score [1] | composite z-score [2] | composite z-score [3] | composite z-score [4] | composite z-score [5] | composite z-score [6] | composite z-score [7] | z-score [8] | composite z-score [9] | composite z-score [10] |
| --- | --- | --- | --- | --- | --- | --- | --- | --- | --- | --- |
| NC(=O)NCC#Cc1ccc2c(c1)[C@]1(C(=O)N2)[C@H](C(=O)Nc2nc3ccccc3s2)[C@H]2C(=O)O[C@H](c3ccccc3)[C@H](c3ccccc3)N2[C@@H]1c1ccccc1OCCO | 1.85 | 0.407 | 0.0863 | 1.01 | 1.03 | 1.57 | 0.406 | 1.62 (inactive) | 1.39 | -0.0478 |
| COc1ccc(/C=C/C=O)cc1 | -0.0583 | 0.144 | -0.0982 | 0.19 | 0.173 | -0.802 | -0.562 | 0.599 (inactive) | 0.0803 | 0.0975 |
| COC(=O)[C@@]1(Cc2ccc(F)cc2)[C@H]2c3cc(C(=O)N4CCCC4)n(CCCNc4ncc(C(F)(F)F)cc4Cl)c3C[C@H]2CN1C(=O)c1ccccc1 | 0.785 | -0.245 | 0.222 | 0.564 | 1.66 | 1.73 | 1.3 | 0.506 (inactive) | 0.977 | 0.449 |
| COc1ccc(C#Cc2ccc3c(c2)[C@]2(C(=O)N3)[C@H](C(=O)NC[C@H](O)c3ccccc3)[C@H]3C(=O)O[C@H](c4ccccc4)[C@H](c4ccccc4)N3[C@@H]2c2ccc(O)cc2)cc1 | -0.384 | 0.736 | -0.0824 | 0.857 | 1.2 | 1.52 | 1.34 | 0.254 (inactive) | 0.243 | -0.201 |
| COC(=O)[C@@]1(CCS(=O)(=O)c2ccccc2)N=C(c2ccc(OCCCO)cc2)O[C@H]1c1ccccc1CN=[N+]=[N-] | 0.959 | 0.38 | -0.0533 | -0.303 | 0.914 | 0.975 | 1.23 | -3.26 (inactive) | 0.883 | -0.0634 |
| C=CCNC(=O)[C@H]1[C@@H]2C(=O)O[C@@H](c3ccccc3)[C@@H](c3ccccc3)N2[C@@H](c2ccccc2OCCO)[C@]12C(=O)Nc1ccc(C#CCC(C(=O)OC)C(=O)OC)cc12 | 0.0775 | 0.44 | 0.0468 | 0.423 | 1.53 | 1.46 | 1.34 | -0.616 (inactive) | 1.08 | 0.409 |
| C=CCC(OC(C)=O)[C@@H]1[C@@H](N(Cc2ccc(-c3ccccc3)cc2)C(=O)c2cccc3ccccc23)c2cc(OCCCO)ccc2N1C(=O)c1ccc(-c2ccccc2)cc1 (stereo not given in full) | 0.103 | 0.177 | 0.0521 | 0.19 | 0.0198 | -0.0375 | -0.159 | -1.45 (inactive) | 0.461 | -0.0006 |
| COCCOC(=O)N1C(=O)[C@@]2(c3ccccc31)[C@H](c1ccc(O)cc1)N1[C@H](c3ccccc3)[C@H](c3ccccc3)OC(=O)[C@H]1[C@@H]2C(=O)Nc1nc2ccccc2s1 | 0.161 | 0.912 | -0.0441 | 0.175 | 1.16 | 1.38 | 1.11 | -0.929 (inactive) | 0.5 | 0.0139 |
| COC(=O)C[C@H]1O[C@]2(C(=O)N(C)c3ccccc32)[C@@H](C)[C@@H]1[Si](C)(C)F | -0.54 | 0.109 | -0.131 | 0.626 | 0.423 | -0.133 | 0.346 | -1.35 (inactive) | -0.0253 | 0.141 |
| CC(=O)NCCCC[C@@H]1NC(=O)[C@H]2C[C@@H](C(=O)NCCCCCCNC(=O)CS)[C@@H](c3ccc(O)cc3)N2C1=O | 0.993 | 1.42 | -0.0049 | 0.545 | -0.721 | 0.824 | 1.47 | 0.659 (inactive) | -0.555 | -0.108 |
| CO[C@H]1O[C@H](CO)[C@@H](OC(=O)Nc2ccc(Oc3ccccc3)cc2)[C@H](OC(=O)Nc2ccc3c(c2)OCO3)[C@H]1OC(=O)Nc1ccc2c(c1)OCO2 | 0.522 | 1.24 | 0.178 | 1.21 | 1.5 | 1.69 | 1.15 | 5.22 (inactive) | 0.968 | 0.241 |
| NC(=O)NCC#Cc1ccc2c(c1)[C@]1(C(=O)N2)[C@H](c2ccc(O)cc2)N2[C@H](c3ccccc3)[C@H](c3ccccc3)OC(=O)[C@H]2[C@@H]1C(=O)O | 0.741 | -0.935 | -0.176 | -0.225 | -0.897 | 1.08 | -0.224 | 0.473 (inactive) | -0.0113 | -0.457 |
| COC(=O)[C@@]1(Cc2ccc(OC)cc2)[C@H]2c3cc(C(=O)N4CCCC4)n(Cc4ccc(C)c(F)c4F)c3C[C@H]2CN1C(=O)c1ccccc1 | 0.77 | -0.5 | 0.176 | 0.78 | 1.77 | 1.65 | 1.31 | 0.352 (inactive) | 1.78 | 2.12 |
| CC(C)C(O)C1C=CC2C(=O)N(c3ccccc3)C(=O)C2N1Nc1ccc([N+](=O)[O-])cc1 (stereo not given) | 0.549 | -0.0664 | 0.0485 | 0.569 | 0.951 | 1.34 | 0.8 | 1.07 (inactive) | 0.886 | -0.214 |
